Reference: PubChem BioAssay AID2315 (National Center for Advancing Translational Sciences (NCATS), 2010)
The campaign covered roughly 290,000 compounds. About 27,000 (9.3%) were called active. The sample holds actives, similar compounds and a random draw of the others, so the mix is not that of the screen. Unmarked numbers belong to inactive results. Cut-off read from the data, not from the text of the source: active = inhibition mostly above about 28% (no sharp cut-off); inactive = mostly below about 43%.

Assay: A qHTS for Small Molecule Inhibitors of Shiga Toxin; note: 0% is about no effect
Details: Vero cells, Shiga toxin protein synthesis inhibition reporter; at 38.7 µM, hits give high values
In the case of `COc1ccc(/C=N/NC(=O)c2ccc3c(c2)OCCO3)c(OC)c1`, the inhibition was 45.8%. Molecule `Cc1cc(SCC(=O)c2ccccc2)nc(SCC(=O)c2ccccc2)n1` has an inhibition of 51.3%. `CCN(C(=O)COC(=O)c1ccc(COc2ccc3c(C)cc(=O)oc3c2)cc1)C1CCS(=O)(=O)C1` (stereo not given) showed an inhibition of 33%. `Cc1cc(C(=O)NCCc2ccc(Cl)cc2)n(-c2ccccc2)n1` showed an inhibition of -4.98%. `Cc1nc([N+](=O)[O-])cn1CC(=O)Nc1ccc(Cl)cc1` gave an inhibition of -12.3%. `COc1ccc(CNC(=O)COc2cccnc2[N+](=O)[O-])cc1` showed an inhibition of -2.63%. Molecule `Cc1cccc(CSc2nnc(NC(=O)CSc3nnc(C)s3)s2)c1` has an inhibition of -22%. Molecule `CCOC(=O)c1c(NC(=S)NC(=O)/C=C/c2cccs2)sc(C)c1C` has an inhibition of -10.9%. Work on `Cc1ccccc1CN1C(=O)c2ccccc2Sc2ccc(C(=O)NCCCN3CCOCC3)cc21` yielded an inhibition of -7.27%. For `CC(C)c1ccc(Nc2nnc(SCC(=O)c3nnc(-c4ccccc4)o3)s2)cc1`, the inhibition was 58.9% (active). With `COc1ccc(-c2noc(CSc3ccc(C)cc3)n2)cc1` the inhibition was 14.3%. `Cc1ccccc1NC(=S)NNC(=O)c1cccc(Br)c1` gave an inhibition of 48.8%. `O=[N+]([O-])c1ccc(NC(=S)N2CCN(c3ccccn3)CC2)cc1` gave an inhibition of -11.7%. For `Cc1cc(C(=O)NCCCc2ccccc2)no1`, the inhibition was 35.8% (active). Molecule `Cc1cccc(-n2c(O)c(/C=N/N3CCOCC3)c(=O)[nH]c2=S)c1` has an inhibition of -12.5%. In the case of `Cc1ccnc(NC(=O)CCCOc2ccccc2)c1`, the inhibition was 31.5%. With `CCc1ccc(C(CNc2nc(C(F)(F)F)nc3ccccc23)N(C)C)cc1` (stereo not given) the inhibition was -12.5%. For `COc1ccc(/C=C/C(=O)OCC(=O)Nc2cccc(Oc3ccccc3)c2)c(OC)c1`, the inhibition was -4.44%. Molecule `CCOCc1nnc(NC(=O)CCS(=O)(=O)Cc2ccccc2)s1` has an inhibition of -3.13%. In the case of `Cc1cc(C(=O)COC(=O)c2cccs2)c(C)n1-c1c(C)n(C)n(-c2ccccc2)c1=O`, the inhibition was 14.6%. In the case of `Cc1ccc(NC(=O)CN2CCC(C(N)=O)CC2)cc1[N+](=O)[O-]`, the inhibition was 26%. Work on `CCc1cc(=O)oc2c(C)c(OCC(=O)N3CC[C@@]4(O)CCCC[C@H]4C3)ccc12` yielded an inhibition of -4.55%. In the case of `COc1cc(OC)cc(C(=O)Nc2ccc(-c3nc4ccccc4o3)c(O)c2)c1`, the inhibition was 35.4%. For `CC(C)(c1ccccc1)c1ccc(OCCN2CCCC2)cc1`, the inhibition was -9.76%. In the case of `CC/C(=N\NC(=O)c1ccccc1O)c1c(O)n(Cc2ccccc2)c(=O)[nH]c1=O`, the inhibition was 58.6% (active). In the case of `NS(=O)(=O)c1ccc(CCNC(=O)CNC(=O)Cc2ccccc2)cc1`, the inhibition was -4.55%. For `O=C(CS(=O)(=O)c1ccccc1)Nc1ccc(S(=O)(=O)Nc2ccccn2)cc1`, the inhibition was -7.44%. With `Cc1cc(OCc2cc(C(=O)NCc3cc(C(C)C)no3)no2)cc(C)c1Cl` the inhibition was 79.8% (active). Molecule `Cc1[nH]c2c(C(=O)N3CCCC(CCC(=O)NCc4ccccc4F)C3)cccc2c1C` (stereo not given) has an inhibition of 16.4%. In the case of `Nc1c(Cl)cc(-c2csc(N3CCCC3c3nc4cc(Cl)c(Cl)cc4n3CCOCCO)n2)cc1Cl` (stereo not given), the inhibition was -18%. `O=C(NCc1ccccn1)C1CCN(S(=O)(=O)c2ccc(Br)cc2)CC1` gave an inhibition of -33.7%. For `CS(=O)(=O)N1CCCC(C(=O)Nc2ccccc2C(F)(F)F)C1` (stereo not given), the inhibition was -10%. Work on `COCCn1c(SCC(=O)Nc2cc(Cl)ccc2OC)nc2c(c1=O)SC(C)C2` (stereo not given) yielded an inhibition of 4.22%. For `c1cnc(Nc2nc(-c3ccc4ccccc4c3)cs2)nc1`, the inhibition was 154% (active). `Cn1c(NN)nc2sc3c(c2c1=O)CCC3` gave an inhibition of 12.5%. `CCN(CC)S(=O)(=O)c1ccc(Cl)c(C(=O)NCCN2CCOCC2)c1` showed an inhibition of -6.97%. With `O=C(CN(Cc1ccc(Br)cc1)S(=O)(=O)c1ccccc1)NCc1ccncc1` the inhibition was -14.3%. With `CCOC(=O)c1nn(-c2cccc(C)c2)cc1C(=O)c1ccccc1` the inhibition was 152% (active). Work on `Cc1nc(CNS(=O)(=O)c2cccnc2)cs1` yielded an inhibition of -1.16%. For `O=C(CSc1nc2ccc([N+](=O)[O-])cc2[nH]1)c1ccc(Cl)cc1`, the inhibition was -3.36%.
